The structures appear in SMILES notation. “And” between values parts separate entries of the source, which are not always exact repeats. Equal values may be shown once. Hit rate of the full screen: of about 370,000 compounds, about 6,800 (1.8%) were called active. The full list was thinned out, with actives kept by preference. Unmarked numbers belong to inactive results.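 How the source made its calls: active means activation above a cutoff set at the mean of all screened compounds plus 3 SD (cut at about 10% in these data); inactive means the rest.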

The test has as its system Nuclear hormone receptor DAF-12 (Heterodera glycines), GAL4 fusion. The test can be described thus: H. glycines DAF-12 receptor agonists, primary screen, cell-based, luminescence, HEK293, GAL4 fusion, UAS-luciferase (AID 687014).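 Further: 0% = DMSO wells and 100% = sodium butyrate wells.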 Conditions: HEK293 GAL4-hgDAF12 UAS-luciferase reporter, agonist luminescence; at 6.8 µM; active compounds read high; normalized to butyrate control.
`CCOC(=O)c1c(NC(=S)Nc2ccccc2)sc2c1CCN(C)C2`: the activation was -0.1%.
To `O=C(CSc1nnc(COc2ccccc2)n1Cc1ccco1)c1ccc2ccccc2c1` belongs -0.51%; to `NS(=O)(=O)c1ccc(CCNC(=O)CNC(=O)Cc2ccccc2)cc1`, 0.79%.
For `CCOC(=O)[C@]12CCCCC/C=C\1N(Cc1ccc(OC)cc1)C(=O)[C@H]2CC(=O)NCc1ccc(C)o1`, the activation was -1.27%.
For `Cc1ccc(-c2csc(N(Cc3ccco3)C(=O)c3cccs3)n2)cc1`, the activation was 4.33%.
As for `O=C(Nc1ncccc1O)c1ccc(S(=O)(=O)N2CCCCCC2)cc1`, the figure is 10.7% (active).
Regarding `CCN(C(=O)CSc1ncnc2c1cnn2-c1ccccc1)C1CCS(=O)(=O)C1` (stereo not given), the activation is 1.12%.
As for `CC(NC(=O)c1ccco1)C(=O)Nc1nc(-c2ccccn2)cs1` (stereo not given), the activation was 1.66%.
Turning to `O=C(CSc1nc2ccccc2nc1N1CCCCC1)N1CCN(S(=O)(=O)c2cccc([N+](=O)[O-])c2)CC1`, the activation is 0.48%.
Consider `O=C(NCCOc1ccccc1)c1ccccc1F`, for which the activation was 15% (active).
Regarding `COc1ccc(C(=O)NCCSc2ccccc2C)cc1`, the activation is 12.8% (active).
`O=C(Cc1ccc(Cl)cc1)NC(=S)Nc1ccccc1O`: the activation was 3.46%.
To `COCCNC(=O)CSc1nc2sccc2c(=O)n1-c1ccccc1` belongs -2.26%.
To `C/C(=N\NC(=O)OC(C)(C)C)c1ccc[nH]1` belongs 13.9% (active).
To `C[C@]12CCC(=O)C=C1C=CC1C2CC[C@@]2(C)C1CC[C@@]21CCC(=O)O1` (stereo not given in full) belongs -2.47%.
For the compound `CCOC(=O)c1cccnc1NC(=O)c1ccncc1`, the activation was 2.56%.
As for `CC(C)Nc1nnc(SCC(=O)c2c[nH]c3ccccc23)s1`, the figure is -0.17%; as for `O=C(NCCCn1ccnc1)c1cc(Br)c(Br)s1`, 1.27%.
`CCN1C(=O)[C@@H]2[C@@H](c3ccc(-c4cccc(Cl)c4)cc3)N3CCC[C@@]3(C(=O)OC)[C@@H]2C1=O`: the activation was -0.28%.
Regarding `COc1ccc(CN2C(=O)N3Cc4cc(OC)ccc4C3CS2(=O)=O)cc1` (stereo not given), the activation is -2.75%.
With `O=C(O)C1CCCN1S(=O)(=O)c1ccc(Br)cc1` (stereo not given), the activation was 0.88%.
To `COC(=O)c1ccc(CN2C(=O)[C@]3(OCCC=C[C@H]3C)c3c(Br)cccc32)cc1` belongs 4.21%.
As for `O=C(COC(=O)c1cc(=O)[nH]c2ccccc12)NCc1cccc(Cl)c1`, the figure is 0.1%; as for `N#Cc1ccc(OC[C@@H](O)CN2CCC(C(O)(c3ccccc3)c3ccccc3)CC2)c(F)c1`, -0.04%.
As for `CS(=O)(=O)N(CC(=O)N1CCOCC1)c1ccc2c3c(cccc13)CC2`, the figure is 0.28%.
As for `O=C(NCc1cccnc1)c1nc(-c2cccs2)no1`, the activation was 4.85%.
For the compound `O=C(O)Cc1csc(-c2cccc(Oc3ccccc3)c2)n1`, the activation is 2.98% and 2.42%.
Regarding `COc1ccc(CNC(=O)COc2ccccc2C(=O)c2cnn(-c3ccccc3)c2)cc1OC`, the activation was 13.4% (active).
Turning to `CCn1c(C)nc2cc(C(=O)NNS(=O)(=O)c3ccc(C)cc3C)ccc21`, the activation is -0.8%.
As to `Cc1ccc(NC(=O)C2(N3CCC3=O)CCCCC2)cc1`, the activation is -1.36%.
Regarding `COc1ccc(NC(=O)c2c(C)oc3c2CCCC3)cc1`, the activation is 3.38%.
As to `O=[N+]([O-])c1ccc2c(c1)C(O)n1nc(-c3ccccc3)nc1S2` (stereo not given), the activation is -1.58%.
As for `CN(C)c1ccc(C=C2C(=O)OC3(CCCC3)OC2=O)cc1`, the figure is 11.1% (active); as for `Cc1sc2ncnc(N3CCC(C(=O)NNC(=O)c4ccc(F)cc4)CC3)c2c1C`, -1.73%.
With `CCc1c(C)c2c(C)[nH]nc2oc1=O`, the activation is -1.18%.
As for `N#Cc1c(N)nc2c(c1N)CC(C(F)(F)F)O2` (stereo not given), the figure is 2.74%.
`COc1ccc(-n2c(SCC(=O)Nc3ccc(C)c(Cl)c3)nc3ccccc3c2=O)cc1`: the activation is -4.03%.
As for `S=C(NN=Cc1ccccn1)Nc1ccccn1`, the figure is 14.5% (active); as for `CC(=O)N1C[C@@H](CO)[C@@H](N(C)C(=O)C(C)(C)C)C[C@H]1c1ccccc1Br`, 4.28%.
To `CC(C)(C)OC(=O)N(Cc1ccccc1)Cc1ccc(OCc2cccc(NC(=O)c3ccccc3)c2)cc1` belongs 3.23%; to `O=C(Nn1c(SCc2ccc([N+](=O)[O-])cc2)nc2ccccc2c1=O)c1ccc(F)cc1`, 16.4% (active).
As for `Cc1cc(NC(=O)c2ccco2)c(=O)n(Cc2c(F)cccc2Cl)c1`, the figure is -0.15%.
Turning to `COc1ccc(-c2cc(-c3nnc(SCC(=O)Nc4cccc5ccccc45)n3N)[nH]n2)cc1`, the activation was -0.33%.
As for `COc1ccc(NC(=S)N2N=CCC2c2ccccc2)cc1` (stereo not given), the figure is 16.5% (active); as for `CCCc1cc(=O)[nH]c2nnc(SCC(=O)Nc3nnc(SCC)s3)n12`, 1.68%; as for `Cn1c(CNc2nc(-c3ccccc3)cs2)nnc1SCC(=O)c1ccccc1`, -0.81%.
Regarding `CN1OC[C@@H]2CN[C@H](c3ccc(-c4ccccc4)cc3)C[C@@H]21`, the activation was 10.5% (active).
As for `O=S1(=O)c2ccc(N3CCN(Cc4ccccc4F)CC3)cc2Oc2ccccc2CN1Cc1cn(Cc2ccc(Cl)cc2)nn1`, the figure is 0.48%; as for `COc1ccccc1C(=O)CSc1nnc(-c2ccccn2)n1-c1ccccc1`, -5.4%.
As for `O=C(Nc1ccc2ccccc2c1)Nc1ccc2snnc2c1`, the activation was 1.18%.
In the case of `CCN(C(=O)[C@@H](C1CC1)[C@@H](O)c1ccc2ccccc2c1)c1ccccc1`, the activation was -0.8%.
To `COC(=O)C1CN(CC(C)C)CCS(=O)(=O)N1Cc1ccc(C)cc1` (stereo not given) belongs -0.71%.
In the case of `COc1ccccc1C1C(C(N)=O)=C(C)Nc2nc(CCCO)nn21` (stereo not given), the activation was 0.62%.
As for `COc1ccc(CN2C/C(=C/c3ccccc3)N3C(=O)C[C@@H](c4ccccc4)N=C23)c(OC)c1`, the figure is 1.14%; as for `O=C(Nc1ccc2c(c1)OCO2)c1sc2cc(Cl)ccc2c1Cl`, -1.79%; as for `Cc1cccc(-n2c(O)c(C=Nc3ccccc3N)c(=O)[nH]c2=O)c1`, 14.9% (active).
To `CC(C)C(C#CC1CC1)N(Cc1ccc2c(c1)OCO2)C(N)=NC(=O)/C=C/c1cccc(C(F)(F)F)c1` (stereo not given) belongs 0.47%.
Take `Cc1ccc(-n2cc3ccc([N+](=O)[O-])cc3n2)cc1`: the activation is 17.1% (active).
To `COc1cccc(C(=O)Nc2ccc3nc4n(c(=O)c3c2)CCCCC4)c1` belongs 4.15%; to `COC(=O)CC1CCc2cc(C)cc(C(CC(C)C)NC(=O)[C@H](CC(C)C)NC(=O)OCc3ccccc3)c2O1` (stereo not given in full), -1.05%.

For the origin of these results see PubChem BioAssay AID687014 (The Scripps Research Institute Molecular Screening Center, 2013).
